# Assay results published in PubChem BioAssay (Tox21).
# Results filed as inconclusive are left out. Where a call stands in place of a potency, no number is given. Active and inactive are the calls of the source. Unless noted, calls come from the whole dose curve; as a rule, active = well fitted curve in the direction sought with a large enough effect in the repeat runs; inconclusive = weak or mixed curves; inactive = no such curve, though single readings can be large; an effect the other way counts as inactive or inconclusive.
# Assays:
# [1] = qHTS assay to identify small molecule antagonists of the glucocorticoid receptor (GR) signaling pathway - cell viability counter screen (AID 720693); note: nearly all actives have a fitted effect of over 55% in size
# [2] = qHTS assay for identifying genotoxic compounds that show differential cytotoxicity against isogenic chicken DT40 cell lines with known DNA damage response pathways - wild type cell line (AID 743012); note: nearly all actives have a fitted effect of over 60% in size
# Method in brief: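 Wild type DT40, 300 cells/well, ~0.5 h settle at 37 C/5% CO2; compounds in DMSO added by pintool; 40 h at 37 C/5% CO2; CellTiter-Glo, 30 min RT; luminescence.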
# [3] = qHTS assay for identifying genotoxic compounds that show differential cytotoxicity against isogenic chicken DT40 cell lines with known DNA damage response pathways - Rev3 mutant cell line (AID 743014); note: nearly all actives have a fitted effect of over 55% in size
# [4] = qHTS assay to identify small molecule antagonists of the androgen receptor (AR) signaling pathway - cell viability counter screen (AID 743033; note: nearly all actives have a fitted effect of over 45% in size)
# [5] = qHTS assay to identify small molecule antagonists of the androgen receptor (AR) signaling pathway using the MDA cell line - cell viability counter screen (AID 743041; note: nearly all actives have a fitted effect of over 45% in size)
# Method in brief: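 MDA-kb2 AR-luc human breast carcinoma cells (MMTV-luciferase, AR/GR responsive) were treated with compounds plus R1881 agonist for 16 h at 37 °C. Viability was read as CellTiter-Fluor fluorescence in the same wells as the reporter assay.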
# [6] = qHTS assay to identify small molecule antagonists of the thyroid receptor (TR) signaling pathway - cell viability counter screen (AID 743064); note: nearly all actives have a fitted effect of over 50% in size
# Method in brief: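 Same-well viability check: GH3.TRE-Luc cells stimulated with 1 nM T3 alongside test compound for 23.5 h, followed by CellTiter-Fluor fluorescence.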
# [7] = qHTS assay to identify small molecule antagonists of the thyroid receptor (TR) signaling pathway (AID 743065); note: series mostly up to about 70 µM; nearly all actives have a fitted effect of over 55% in size
# Method in brief: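 GH3.TRE-Luc rat pituitary cells carrying two TR response elements driving luciferase were plated for 4 h, given compound plus 1 nM T3 (final), and incubated 23.5 h at 37 C. ONE-Glo luminescence measured reporter inhibition; CellTiter-Fluor fluorescence tracked cytotoxicity.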
# [8] = system: thyroid hormone receptor (rat, GH3 cells); test: qHTS assay to identify small molecule agonists of the thyroid receptor (TR) signaling pathway (AID 743066; calls by dose curve; note: potency is the fitted concentration of half-maximal effect)
# [9] = molecular target: Estrogen receptor (Homo sapiens) (UniProt P03372); test: qHTS assay to identify small molecule antagonists of the estrogen receptor alpha (ER-alpha) signaling pathway (AID 743069; active = well fitted curve in the direction sought with a large enough effect in the signal ratio in the repeat runs, not every such curve was filed as active; the % refers to the signal ratio)
# Sequence of Estrogen receptor (Homo sapiens) (P03372 whole entry, looked up): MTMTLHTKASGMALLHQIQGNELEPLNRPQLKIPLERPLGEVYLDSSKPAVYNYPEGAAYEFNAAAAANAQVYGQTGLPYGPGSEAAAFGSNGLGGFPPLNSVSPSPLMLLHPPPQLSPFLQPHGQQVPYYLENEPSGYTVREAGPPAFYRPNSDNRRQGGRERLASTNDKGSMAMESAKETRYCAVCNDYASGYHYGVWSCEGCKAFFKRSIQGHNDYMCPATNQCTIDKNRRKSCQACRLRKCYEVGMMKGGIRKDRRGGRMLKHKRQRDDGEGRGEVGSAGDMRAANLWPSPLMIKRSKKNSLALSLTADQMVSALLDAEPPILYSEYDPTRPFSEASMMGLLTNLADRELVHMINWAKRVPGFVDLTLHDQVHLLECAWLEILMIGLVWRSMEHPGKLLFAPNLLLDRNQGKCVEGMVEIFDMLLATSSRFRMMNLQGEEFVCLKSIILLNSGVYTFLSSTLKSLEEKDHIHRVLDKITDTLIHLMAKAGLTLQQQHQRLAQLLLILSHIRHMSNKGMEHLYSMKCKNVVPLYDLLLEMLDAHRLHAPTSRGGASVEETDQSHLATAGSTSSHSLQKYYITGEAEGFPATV
# Method in brief: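 HEK293 cells stably carrying an ER-alpha-UAS-bla beta-lactamase reporter were pre-cultured overnight in 2% charcoal-stripped FBS medium. Test compounds in DMSO were added together with 17beta-estradiol for 18 hr at 37C. Read-out was fluorescence after 2 hr with LiveBLAzer B/G FRET substrate at room temperature.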
# [10] = qHTS assay to identify small molecule antagonists of the estrogen receptor alpha (ER-alpha) signaling pathway - cell viability counter screen (AID 743074; calls by dose curve; note: nearly all actives have a fitted effect of over 45% in size; note: potency is the fitted concentration of half-maximal effect)
# [11] = molecular target: Estrogen receptor (Homo sapiens) (UniProt P03372); test: qHTS assay to identify small molecule agonists of the estrogen receptor alpha (ER-alpha) signaling pathway (AID 743075; calls by dose curve; note: potency is the fitted concentration of half-maximal effect)
# [12] = molecular target: Estrogen receptor (Homo sapiens) (UniProt P03372); test: qHTS assay to identify small molecule agonists of the estrogen receptor alpha (ER-alpha) signaling pathway using the BG1 cell line (AID 743079); note: nearly all actives have a fitted effect of over 20% in size; note: potency is the fitted concentration of half-maximal effect
# [13] = qHTS assay to identify small molecule antagonists of the estrogen receptor alpha (ER-alpha) signaling pathway using the BG1 cell line (AID 743080; calls by dose curve;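 note: BG1 cells stimulated with 17beta-estradiol alongside compound; series mostly up to about 70 µM; nearly all actives have a fitted effect of over 25% in size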)
# Method in brief: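 Seeding, 24 h rest, compound transfer from DMSO, 17beta-estradiol addition, 21.5 h incubation, CellTiter-Fluor (30 min, 37 C), then ONE-Glo (30 min, room temperature): this sequence was run on BG1-Luc-4E2 reporter cells.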
# [14] = qHTS assay to identify small molecule antagonists of the estrogen receptor alpha (ER-alpha) signaling pathway using the BG1 cell line - cell viability counter screen (AID 743081);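 note: compound given together with 17beta-estradiol as the ER stimulus; series mostly up to about 70 µM; nearly all actives have a fitted effect of over 45% in size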
# Aromatase (Homo sapiens) = Aromatase (Homo sapiens) (UniProt P11511); test: qHTS assay to identify aromatase inhibitors (AID 743083); note: series mostly up to about 70 µM; nearly all actives have a fitted effect of over 55% in size
# Sequence of Aromatase (Homo sapiens) (P11511 whole entry, looked up): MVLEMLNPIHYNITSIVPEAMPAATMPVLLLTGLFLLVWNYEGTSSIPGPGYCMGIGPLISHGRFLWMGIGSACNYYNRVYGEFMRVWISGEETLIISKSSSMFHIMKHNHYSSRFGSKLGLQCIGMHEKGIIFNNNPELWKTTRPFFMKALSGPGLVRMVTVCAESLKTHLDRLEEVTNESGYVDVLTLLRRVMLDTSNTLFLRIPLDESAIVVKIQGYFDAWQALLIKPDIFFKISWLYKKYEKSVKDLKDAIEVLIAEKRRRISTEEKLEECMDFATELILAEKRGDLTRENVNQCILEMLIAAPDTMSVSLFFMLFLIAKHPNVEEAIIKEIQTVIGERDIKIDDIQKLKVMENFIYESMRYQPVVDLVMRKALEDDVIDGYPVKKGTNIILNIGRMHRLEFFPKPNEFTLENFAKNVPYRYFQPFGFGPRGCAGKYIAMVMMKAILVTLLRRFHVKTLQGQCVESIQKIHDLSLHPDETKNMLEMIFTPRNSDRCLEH
# [15] = qHTS assay for identifying genotoxic compounds that show differential cytotoxicity against isogenic chicken DT40 cell lines with known DNA damage response pathways - Rad54/Ku70 mutant cell line (AID 743015); note: nearly all actives have a fitted effect of over 60% in size
# [16] = molecular target: Androgen receptor (Homo sapiens) (UniProt P10275); test: qHTS assay to identify small molecule antagonists of the androgen receptor (AR) signaling pathway (AID 743035; active = well fitted inhibition curve with a large enough effect in the signal ratio in the repeat runs, not every such curve was filed as active; the % refers to the signal ratio)
# Sequence of Androgen receptor (Homo sapiens) (P10275 whole entry, looked up): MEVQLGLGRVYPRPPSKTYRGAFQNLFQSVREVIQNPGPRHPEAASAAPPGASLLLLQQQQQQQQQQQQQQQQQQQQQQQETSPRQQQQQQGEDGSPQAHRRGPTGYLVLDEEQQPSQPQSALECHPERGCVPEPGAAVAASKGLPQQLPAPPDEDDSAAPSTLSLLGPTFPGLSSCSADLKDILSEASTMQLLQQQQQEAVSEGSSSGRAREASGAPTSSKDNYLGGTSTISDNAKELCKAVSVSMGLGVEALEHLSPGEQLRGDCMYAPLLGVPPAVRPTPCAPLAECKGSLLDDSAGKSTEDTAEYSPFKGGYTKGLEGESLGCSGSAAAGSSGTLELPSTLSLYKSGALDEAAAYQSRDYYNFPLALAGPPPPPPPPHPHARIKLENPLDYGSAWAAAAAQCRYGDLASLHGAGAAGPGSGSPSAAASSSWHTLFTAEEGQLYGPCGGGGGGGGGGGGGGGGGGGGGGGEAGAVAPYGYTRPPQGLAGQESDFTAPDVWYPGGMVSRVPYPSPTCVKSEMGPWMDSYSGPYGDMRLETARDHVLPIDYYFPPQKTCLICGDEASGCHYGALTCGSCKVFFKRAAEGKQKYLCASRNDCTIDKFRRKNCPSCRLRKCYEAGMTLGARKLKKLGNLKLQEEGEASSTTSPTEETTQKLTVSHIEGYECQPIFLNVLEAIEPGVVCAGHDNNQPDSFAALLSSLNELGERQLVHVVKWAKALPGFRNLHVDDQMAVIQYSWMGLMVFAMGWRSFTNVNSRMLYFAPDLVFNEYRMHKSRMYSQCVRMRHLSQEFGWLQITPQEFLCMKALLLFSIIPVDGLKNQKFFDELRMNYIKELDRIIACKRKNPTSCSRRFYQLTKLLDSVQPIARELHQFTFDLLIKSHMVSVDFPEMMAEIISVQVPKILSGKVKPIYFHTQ
# Method in brief: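 Fluorescence from a beta-lactamase FRET substrate (LiveBLAzer B/G, 2 h, room temperature) measured inhibition of R1881-stimulated signaling in GeneBLAzer AR-UAS-bla HEK293 cells exposed to compound for 16 h at 37C.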
# [17] = molecular target: Androgen receptor (Homo sapiens) (UniProt P10275); test: qHTS assay to identify small molecule agonists of the androgen receptor (AR) signaling pathway (AID 743036; active = well fitted activation curve with a large enough effect in the signal ratio in the repeat runs, with a control signal flat, not every such curve was filed as active; the % refers to the signal ratio)
# Method in brief: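 Agonist activity was scored by beta-lactamase reporter fluorescence in stably transfected HEK293 cells exposed to compounds for 16 h at 37C and 5% CO2. Substrate loading took 2 h at room temperature.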
# [18] = molecular target: Androgen receptor (Homo sapiens) (UniProt P10275); test: qHTS assay to identify small molecule agonists of the androgen receptor (AR) signaling pathway using the MDA cell line (AID 743040; note: nearly all actives have a fitted effect of over 20% in size)
# Method in brief: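 MDA-kb2 breast carcinoma cells stably carrying an MMTV-driven luciferase reporter (AR- and GR-responsive) were seeded and held 5 h at 37C, 0% CO2, then exposed to compounds in DMSO for 16 h. Luminescence was read 30 min after ONE-Glo addition.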
# [19] = molecular target: Androgen receptor (Homo sapiens) (UniProt P10275); test: qHTS assay to identify small molecule antagonists of the androgen receptor (AR) signaling pathway using the MDA cell line (AID 743042; note: nearly all actives have a fitted effect of over 55% in size)
# Method in brief: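 MDA-kb2 cells (human breast carcinoma, stably carrying an MMTV-luciferase reporter responsive to AR and GR) were plated at 3,000 cells/well and preincubated 5 hr at 37C, then given compound plus R1881 agonist for 16 h. ONE-Glo luminescence was read.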
Compound,Potency [1],Potency [2],Potency [3],outcome [4],outcome [5],Potency [6],Potency [7],Potency [8],Potency [9],Potency [10],Potency [11],Potency [12],outcome [13],outcome [14],outcome (Aromatase (Homo sapiens)),Potency [15],Potency [16],outcome [17],outcome [18],outcome [19]
CCCCCC(=O)OCC,inactive,inactive,inactive,inactive,inactive,inactive,inactive,inactive,inactive,inactive,inactive,inactive,inactive,inactive,inactive,,,,,
O=C(O)Cc1cccc(-c2cc(CCCCCCc3ccc(O[C@H]4O[C@H](CO)[C@@H](O)[C@H](O)[C@@H]4O)c(-c4cccc(CC(=O)O)c4)c3)ccc2O[C@H]2O[C@H](CO)[C@@H](O)[C@H](O)[C@@H]2O)c1,inactive,inactive,inactive,,inactive,,inactive,inactive,,,,,,inactive,inactive,inactive,,,,
F[Si-2](F)(F)(F)(F)F,inactive,inactive,inactive,inactive,inactive,inactive,inactive,inactive,inactive,inactive,inactive,inactive,inactive,inactive,inactive,,,,,
CC(C)c1ccccc1O,inactive,inactive,inactive,inactive,,inactive,,inactive,,inactive,,,,inactive,inactive,inactive,,,,
O=C1OC(=O)c2ccccc21,inactive,inactive,inactive,inactive,,inactive,inactive,inactive,inactive,inactive,inactive,inactive,inactive,inactive,inactive,inactive,,,,
COc1cc(C=O)ccc1OC(=O)C(C)C,inactive,inactive,inactive,inactive,inactive,inactive,inactive,inactive,,inactive,,,,inactive,inactive,,,,,
CC(=O)c1ccc(OCC(=O)N2CCCCC2)cc1,inactive,inactive,inactive,inactive,inactive,inactive,inactive,inactive,inactive,inactive,inactive,18.8 µM (active),,,inactive,,,,,
CCCCCCCC[Si](OCC)(OCC)OCC,inactive,inactive,inactive,inactive,,,inactive,inactive,,54.9 µM (active),,,,inactive,inactive,inactive,,,,
CCCCCCCCCCCCC,inactive,inactive,inactive,,inactive,inactive,inactive,inactive,inactive,inactive,inactive,inactive,inactive,inactive,inactive,inactive,,,,
CC(C)COC(=O)CC(C(=O)OCC(C)C)S(=O)(=O)O (stereo not given),inactive,inactive,inactive,inactive,,inactive,inactive,inactive,inactive,inactive,inactive,inactive,inactive,inactive,inactive,inactive,,,,
CCS(=O)(=O)CCn1c([N+](=O)[O-])cnc1C,inactive,inactive,inactive,inactive,inactive,inactive,inactive,inactive,inactive,inactive,10.2 µM [activator] (active),2.27 µM (active),inactive,inactive,inactive,,,,,
C[C@H](CCC(=O)O)[C@H]1CC[C@H]2[C@@H]3[C@H](O)C[C@@H]4C[C@H](O)CC[C@]4(C)[C@H]3C[C@H](O)[C@]12C,inactive,inactive,inactive,inactive,,inactive,inactive,inactive,inactive,inactive,inactive,inactive,inactive,inactive,inactive,inactive,,,,
SCCSCCS,inactive,inactive,inactive,inactive,,inactive,inactive,inactive,,inactive,,,,inactive,inactive,inactive,,,,
CC(=O)OC(C)(C)Cc1ccccc1,inactive,inactive,inactive,inactive,inactive,inactive,inactive,inactive,,inactive,,,,inactive,,,,,,
COc1ccc(/C=N/NC(=O)c2ccncc2)cc1OC,inactive,inactive,inactive,inactive,inactive,inactive,inactive,inactive,inactive,inactive,inactive,inactive,inactive,inactive,inactive,,inactive,inactive,inactive,inactive
O=C(O)CCNC(=O)c1ccccc1,inactive,inactive,inactive,inactive,inactive,inactive,inactive,11.9 µM (active),inactive,inactive,inactive,,inactive,inactive,inactive,,,,,
O=CN1CCOCC1,inactive,inactive,inactive,inactive,inactive,inactive,inactive,inactive,inactive,inactive,inactive,inactive,inactive,inactive,inactive,,,inactive,inactive,inactive
O=C1CC[C@H](C(=O)N2CCCCC2)N1,inactive,inactive,inactive,inactive,,,,,,,inactive,inactive,inactive,,inactive,inactive,,,,
CC(C)COC(=O)/C=C/c1ccccc1,inactive,inactive,inactive,inactive,inactive,inactive,inactive,inactive,inactive,inactive,inactive,inactive,inactive,inactive,,,,,,
O=C1NC2NC(=O)NC2N1 (stereo not given),inactive,inactive,inactive,inactive,,inactive,inactive,inactive,,inactive,,,,inactive,inactive,inactive,,,,
CNCc1ccccc1,inactive,inactive,inactive,inactive,,inactive,inactive,inactive,,inactive,,,,inactive,inactive,inactive,,,,
